We go through 12 compounds from PubChem BioAssay (NCATS).

Values without a mark were called inactive. Records with an inconclusive call do not appear. The source made the active and inactive calls. Unless noted, calls follow the shape of the dose curve; as a rule, active = well fitted curve in either direction with a large enough effect (not every such curve was filed as active); inconclusive = small, poorly fitted or top-dose-only effect, or another doubt; inactive = flat fitted curve, though single readings scatter.

The nature of assay [1]: AP1 Signaling Pathway (AID 357). Also: % is scaled to controls: 0 for no effect and ±100 for the full control effect. The settings on record: ME-180 AP-1-bla reporter, EGF-induced, beta-lactamase ratio, 5 h. In a few lines: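 AP-1-bla ME-180 cells with beta-lactamase reporter under AP-1 response element, stimulated with EC50 EGF; compounds titrated, 5 hours at 37 degrees Celsius. CCF4 read at 460/530 nm ratio; positive and negative modulators judged by AC50.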

A short description of assay [2]: NFAT Signaling Pathway (AID 444).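 Also: carbachol stimulus at about its EC50 of 1 µM final; % is scaled to controls: 0 for no effect and ±100 for the full control effect.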 The settings on record: Jurkat NFAT-bla M1, carbachol, beta-lactamase ratio, 5 h; at 17.2 µM (top of the series). A digest of the protocol: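 Jurkat cells with NFAT-driven β-lactamase reporter and co-expressed M1 receptor, stimulated with carbachol (final 1 uM, ~EC50), compound titration, 5 h at 37 °C. CCF4 loaded 1 h at RT; 460/530 nm ratio gave %activity and AC50.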

For assay [3], the target named is Glucocorticoid receptor (Homo sapiens) (UniProt P04150). The assay is described as follows: GR-GFP Redistribution (AID 450;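 active = compounds whose dose series gives a full or clear partial fitted curve of increased nuclear translocation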; also: potency is read from the fitted curve at half-maximal effect). The settings on record: U2OS GR-GFP nuclear translocation, laser cytometry, 2 h.
Assay [4] is described as follows: Stat Signaling Pathway (AID 446).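 Also: ME-180 cervical cancer cells given 40 pM IL-6 alongside compound; SIE-controlled beta-lactamase reporter measured as 460/530 nm FRET emission ratio; % is scaled to controls: 0 for no effect and ±100 for the full control effect.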 Conditions: ME-180 (cervical carcinoma) SIE beta-lactamase reporter, IL-6 stimulated, 5 h; at 17.2 µM (top of the series). A digest of the protocol:
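Compound effects on IL-6-induced STAT reporter activity were measured in ME-180 cells. After overnight culture, cells were co-treated with 40 pM IL-6 for 5 hrs before beta-lactamase substrate loading at room temperature.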

Assay [5] addresses Glucocorticoid receptor (Homo sapiens) (UniProt P04150). As to the kind of experiment: GR-EFC Redistribution (AID 451; calls by dose curve; also: potency is read from the fitted curve at half-maximal effect). The settings on record: CHO-K1 GR-EFC translocation, beta-gal luminescence, 2 h. A digest of the protocol: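 CHO-K1 cells expressing nuclear EA and GR-ED fragments of b-gal; compounds titrated up to 46 uM final, 2 h at 37 C. GR nuclear translocation read as complemented b-gal luminescence after 1 h RT detection.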

Assay [6] deals with Mitogen-activated protein kinase 10 (Mus musculus) (UniProt Q61831). The assay is described as follows: JNK3 AlphaScreen Assay (AID 530).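 Also: kinase came from lysate of stimulated human HepG2 cells; signal reports phosphorylation of biotinylated GST-cJun 1-79 at Ser73 with 10 µM ATP; % is scaled to controls: 0 for no effect and ±100 for the full control effect.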 The settings on record: JNK3 lysate, c-Jun phosphorylation; series mostly up to 25.6 µM. In a few lines:
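Activity was read by AlphaScreen after JNK3-containing HepG2 lysate (cytokine pre-activated) phosphorylated biotinylated GST-cJun with 10 uM ATP at room temperature. Phospho-Ser73 cJun antibody with Protein-A acceptor beads provided detection.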

The nature of assay [7]: Cell Viability - BJ (AID 421; calls by dose curve;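 also: potency is read from the fitted curve at half-maximal effect; cells exposed to compound for 40 hours at 37 °C before readout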). The settings on record: BJ fibroblast viability, qHTS. In a few lines:
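Luminescent ATP signal (CellTiter-Glo, 20 min at room temperature) served as the read-out of viable BJ cells after 40 hours of compound treatment. Responses were scaled between DMSO and 100 uM tamoxifen, and AC50 values were obtained by Hill modeling.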
Background: In qHTS, concentration-response curves come from the screen itself.

Assay [8] in a line: Cell Viability - HepG2 (AID 433; calls by dose curve;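 also: potency is read from the fitted curve at half-maximal effect; potency for ATP loss meaning cytotoxicity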). Conditions: qHTS. In a few lines: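 Read-out is luciferase-based quantitation of cellular ATP as a measure of viable HepG2 cells after 40 h treatment at 37 °C. Signal decrease is scaled between DMSO-only and 100 uM tamoxifen controls, with AC50 fitted by the Hill equation.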
A short description of assay [9]: Cell Viability - MRC5 (AID 434; calls by dose curve;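 also: potency is read from the fitted curve at half-maximal effect; cells exposed to compound for 40 hours at 37 °C; potency reflects cytotoxicity seen as loss of intracellular ATP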). Conditions: MRC5 lung fibroblast viability, qHTS. In a few lines:
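ATP luminescence read-out (CellTiter-Glo, 20 min RT) after 40 hr, 37 °C compound exposure of 1500 MRC5 cells/well. Data normalized to DMSO (basal) and 100 uM tamoxifen (100% inhibition); AC50 from standard Hill equation.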

Assay [10] can be described thus: Cell Viability - SK-N-SH (AID 435; calls by dose curve; also: potency is read from the fitted curve at half-maximal effect). Conditions: SK-N-SH neuroblastoma cell viability qHTS. A digest of the protocol:
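Luminescent ATP signal served as the viability read-out after 40 hours of compound treatment of human neuroblastoma SK-N-SH cells. Concentration-response data, scaled between DMSO and 100 uM tamoxifen, gave AC50 values by standard Hill modeling.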

A short description of assay [11]: Cell Viability - NIH 3T3 (AID 541; active = well fitted curve in the direction sought with a large enough effect; an effect the other way counts as inactive or inconclusive;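 also: plate controls were DMSO alone for no effect and tamoxifen positive control for full effect; nearly all actives have a fitted effect of over 25% in size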). The settings on record: NIH 3T3 cell viability, qHTS; activity change, negative = cytotoxicity: at 92.2 µM (top of the series). In a few lines: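 Intracellular ATP (CellTiter-Glo luminescence, 20 min at room temperature) measured after 40 hr compound exposure at 37 °C of 1000 NIH 3T3 mouse fibroblasts/well in complete medium; AC50 derived by Hill-equation modelling of qHTS concentration-response curves.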

A short description of assay [12]: Cell Viability - HUV-EC-C (AID 542; active = well fitted curve in the direction sought with a large enough effect; an effect the other way counts as inactive or inconclusive; also: % is scaled to controls: 0 for no effect and ±100 for the full control effect; nearly all actives have a fitted effect of over 35% in size). The settings on record: HUV-EC-C endothelial cell viability, qHTS; series mostly up to 92.2 µM. In a few lines: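 CellTiter-Glo luminescence measured ATP loss in HUV-EC-C cells (1000/well) after 40 hr compound exposure at 37 °C, in complete culture medium. Concentration-response data were Hill-fitted to give AC50.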
The nature of assay [13]: Cell Viability - H-4-II-E (AID 543; active = well fitted curve in the direction sought with a large enough effect; an effect the other way counts as inactive or inconclusive; also: potency is read from the fitted curve at half-maximal effect; nearly all actives have a fitted effect of over 35% in size). Conditions: H-4-II-E rat hepatoma viability; series mostly up to 92.2 µM. In a few lines:
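CellTiter-Glo luminescence (intracellular ATP) measured after 40 h compound exposure at 37 °C in H-4-II-E rat hepatoma cells seeded at 1500/well. Values are AC50s fitted with the standard Hill equation.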

The target in assay [14] is Cytochrome P450 1A2 (Homo sapiens) (UniProt P05177). As to the kind of experiment: p450-cyp1a2 (AID 410; calls by dose curve; also: potency is read from the fitted curve at half-maximal effect;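 as to activity change, negative = inhibition: -100% = full effect of reference inhibitor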). The settings on record: recombinant CYP1A2, luciferin-ME demethylation, luminescence; series mostly up to 25.6 µM. A digest of the protocol: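 Luminescent demethylation readout: Luciferin-ME (100uM, equal to Km) turned over by 20nM CYP1A2 for 60 min at room temperature after NADPH regeneration addition, following 10 min compound preincubation. Normalization used 57 uM furafylline as full inhibition.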
Cytochrome P450 1A2 (Homo sapiens), sequence (P05177 whole entry, looked up): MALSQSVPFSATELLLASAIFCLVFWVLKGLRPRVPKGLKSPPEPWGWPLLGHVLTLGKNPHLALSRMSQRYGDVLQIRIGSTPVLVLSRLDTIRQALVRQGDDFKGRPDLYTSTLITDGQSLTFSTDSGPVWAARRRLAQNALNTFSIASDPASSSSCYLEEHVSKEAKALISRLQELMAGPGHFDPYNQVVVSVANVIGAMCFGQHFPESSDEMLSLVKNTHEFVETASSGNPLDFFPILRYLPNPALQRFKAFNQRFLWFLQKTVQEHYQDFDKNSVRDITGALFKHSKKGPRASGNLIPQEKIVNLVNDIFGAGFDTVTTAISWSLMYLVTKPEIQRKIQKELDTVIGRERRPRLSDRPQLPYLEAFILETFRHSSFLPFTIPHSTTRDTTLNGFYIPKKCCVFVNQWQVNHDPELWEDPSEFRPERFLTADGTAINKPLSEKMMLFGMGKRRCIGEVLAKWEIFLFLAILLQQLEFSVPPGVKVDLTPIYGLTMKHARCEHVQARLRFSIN

Glucocorticoid receptor (Homo sapiens), sequence (P04150 whole entry, looked up, the tested form may be a part): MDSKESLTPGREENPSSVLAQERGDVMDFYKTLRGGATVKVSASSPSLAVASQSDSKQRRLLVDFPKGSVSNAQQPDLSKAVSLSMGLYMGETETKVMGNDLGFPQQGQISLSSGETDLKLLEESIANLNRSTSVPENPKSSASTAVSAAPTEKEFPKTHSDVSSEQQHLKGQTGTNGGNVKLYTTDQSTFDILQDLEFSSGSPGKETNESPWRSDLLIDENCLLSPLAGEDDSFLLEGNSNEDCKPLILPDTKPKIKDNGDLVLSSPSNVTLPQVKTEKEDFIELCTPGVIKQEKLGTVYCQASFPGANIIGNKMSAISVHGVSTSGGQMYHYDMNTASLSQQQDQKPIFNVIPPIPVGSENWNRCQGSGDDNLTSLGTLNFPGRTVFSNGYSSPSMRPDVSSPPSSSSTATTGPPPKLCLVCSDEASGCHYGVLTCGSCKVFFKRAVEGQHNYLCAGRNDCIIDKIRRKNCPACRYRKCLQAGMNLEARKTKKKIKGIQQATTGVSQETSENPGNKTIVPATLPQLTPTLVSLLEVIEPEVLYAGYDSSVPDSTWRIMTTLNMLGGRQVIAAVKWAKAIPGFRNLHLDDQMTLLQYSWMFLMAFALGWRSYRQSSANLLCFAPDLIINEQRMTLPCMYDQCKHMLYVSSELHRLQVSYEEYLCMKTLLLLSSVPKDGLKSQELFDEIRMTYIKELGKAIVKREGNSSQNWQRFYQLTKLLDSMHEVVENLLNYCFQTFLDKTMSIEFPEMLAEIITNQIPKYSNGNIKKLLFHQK

Regarding `CC(CCc1ccccc1)NCC(O)c1ccc(O)c(C(N)=O)c1` (configuration not stated), the activity change, negative = inhibition was 5.69% in assay [1] (at 17.2 µM (top of the series)) and 9.12% in [2]. Besides, in assay [3], the Potency is over 20.6 µM.
With `CC(C)N=C(N)/N=C(\N)Nc1ccc(Cl)cc1`, the activity change, negative = inhibition is -0.245% in assay [1] (at 17.2 µM (top of the series)) and -11% in assay [2]. The activity, negative = inhibition in assay [4] is -2.15%. The Potency in assay [3] and in [5] was over 20.6 µM each time. Moreover, the compound was called inactive in [6].
Turning to `O=C1c2ccccc2C(=O)C1c1ccccc1`, the activity change, negative = inhibition in [1] (at 17.2 µM (top of the series)) was -0.252%; in assay [2], -11.7%. In [4], the activity, negative = inhibition was 3.06%. Also, the Potency in assay [3] and in assay [5] was over 20.6 µM each time. In [6], the compound was called inactive.
Take `Cc1cccc(C)c1NC(=O)CN1CCN(CCCC(c2ccc(F)cc2)c2ccc(F)cc2)CC1`: the figures for the activity change, negative = inhibition in assay [1] (at 17.2 µM (top of the series)) and in assay [2] were 4.39% and 5.94%, respectively. Moreover, in [4], the activity, negative = inhibition is -20%. Besides, the result in assay [6] was inactive.
`CCN(CCCCOC(=O)c1ccc(OC)c(OC)c1)C(C)Cc1ccc(OC)cc1` (configuration not stated): the figures for the activity change, negative = inhibition in assay [1] (at 17.2 µM (top of the series)) and in assay [2] were -6.87% and -93.3% (active), respectively. Besides, in [3], the Potency was over 20.6 µM.
With `CC(=O)O[C@]1(C(C)=O)CC[C@H]2[C@@H]3C[C@H](C)C4=CC(=O)CC[C@]4(C)[C@H]3CC[C@@]21C`, the figures for the activity change, negative = inhibition in assay [1] (at 17.2 µM (top of the series)) and in assay [2] were 15.9% and 6.28%, respectively. Moreover, the Potency is over 92 µM in assay [7]; over 92 µM in assay [8]; over 92 µM in assay [9]; over 92 µM in [10]; 50.1 µM (active) in assay [13]. Besides, in assay [6], the compound was classed as inactive. Moreover, the activity change, negative = cytotoxicity in assay [11] is -134% (active). Also, the Potency entry in assay [12] was “inactive”.
`CC(=O)OCC(=O)[C@@]1(OC(C)=O)[C@@H](C)C[C@H]2[C@@H]3C[C@H](F)C4=CC(=O)C=C[C@]4(C)[C@@]3(F)[C@@H](O)C[C@@]21C`: the activity change, negative = inhibition in [1] (at 17.2 µM (top of the series)) was -3.12%; in assay [2], 17.4%. In addition, the activity, negative = inhibition in assay [4] is 0.432%. The Potency in assay [3] is 0.000878 µM (active).
Take `CCCC(=O)Nc1ccc(OCC(O)CNC(C)C)c(C(C)=O)c1` (configuration not stated): the activity change, negative = inhibition in assay [1] (at 17.2 µM (top of the series)) is 0.101%; in [2], -15.3%. Moreover, the activity, negative = inhibition in [4] is 7.52%. In assay [3], the Potency is over 20.6 µM.
For the compound `COc1cc(NS(C)(=O)=O)ccc1Nc1c2ccccc2nc2ccccc12`, the activity change, negative = inhibition in assay [1] (at 38 µM (top of the series)) was -9.96%. For the same compound, the figures for the Potency in assay [14], in assay [3] and in [5] were 7.94 µM (active), over 46 µM and over 46 µM, respectively.
For `CN(C(=O)CN(CCO)CC(=O)N(C)C(C)(C)Cc1ccccc1)C(C)(C)Cc1ccccc1`, the results for the activity change, negative = inhibition in assay [1] (at 17.2 µM (top of the series)) and in assay [2] were -21.6% and -2.45%, respectively. Further, in assay [14], the Potency result was “inactive”. Besides, the Potency in assay [3] and in [5] was over 20.6 µM throughout. Further, the outcome in assay [6] was inactive.
For `CC(=O)OCC(=O)[C@@]12OC(C)(C)O[C@@H]1C[C@H]1[C@@H]3C[C@H](F)C4=CC(=O)C=C[C@]4(C)[C@@]3(F)[C@@H](O)C[C@@]12C`, the activity change, negative = inhibition in [1] (at 17.2 µM (top of the series)) was -9.69%; in assay [2], 15.1%. Also, in [3], the Potency was 0.00057 µM (active).
Regarding `CC1(C)O[C@@H]2C[C@H]3[C@@H]4C[C@H](F)C5=CC(=O)CC[C@]5(C)[C@H]4[C@@H](O)C[C@]3(C)[C@]2(C(=O)CO)O1`, the activity change, negative = inhibition in [1] (at 17.2 µM (top of the series)) is -0.38%; in [2] it was 16.2%. In [4], the activity, negative = inhibition is -6.53%. Also, the Potency in assay [3] is 0.00217 µM (active).
